Experimental data published in PubChem BioAssay.
Records with an inconclusive call do not appear. Calls of active or inactive are those of the source.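 How the source made its calls, unless noted: active means viability loss from added drug above about 55%, and viability with drug at most 40%, in both replicates (limit read from the data, passing the limit was not always enough); inconclusive means both conditions met in only one replicate; inactive means neither replicate meets both conditions.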

Legend:
[1] = Her2 expression decrease, cell viability multiplex – SKBR3 breast tumor cells, AlphaScreen, ATP viability, primary screen (AID 461;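 active means Her2 level under about 52% in both replicate screens, with viability over 70% of control, limit read from the data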;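 on Her2 level: lower value means less Her2 protein in the cells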;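 on viability: percent of carrier control wells set as 100% viability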); conditions: SKBR3 Her2 protein level, 18-24 h, measured here: SKBR3 viability, ATP luminescence, at 10 µM
[2] = target: Receptor tyrosine-protein kinase erbB-2 (Homo sapiens) (UniProt P04626); assay: as above; conditions: 18-24 h, at 10 µM, stronger effect = lower value
[3] = reduced viability of SK-BR-3 breast cancer cells – cell-based, 24 h, human, pilot screen (AID 572;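 active means viability at or below 10% of carrier control in both of two separate runs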;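 further: compound exposure lasted between 18 and 24 h rather than exactly 24 h; 100% = carrier-treated control wells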); conditions: SK-BR-3 viability, CellTiter-Glo luminescence, at 10 µM, stronger effect = lower value
[4] = H69AR cell proliferation blockers – human, duplicate replicates, primary screen (AID 580;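 active means viability at or under a set limit in both replicates, limit being median viability minus 3 SD, cut at about 48% in these data, passing the limit was not always enough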;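 further: 100% = mean luminescence of untreated wells and 0% = no signal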); conditions: H69AR lung tumor cells viability, ATP luminescence, 72 h; at 10 µM; stronger effect = lower value
[5] = MRP1 drug-resistance reversers in H69AR cells – cell-based, doxorubicin co-treatment, pilot screen (AID 601); conditions: CellTiter-Glo, 72 h, at 10 µM; for differential viability (reversal): stronger effect = higher value
[6] = yeast transport mutant growth inhibition pilot in 384-well plates, post-Golgi transport modulator project (AID 636; in the data active means inhibition above about 31%); conditions: absorbance 615 nm, about 18 h, stronger effect = higher value
[7] = growth suppression of yeast trafficking mutant, preliminary HTS, modulators of trafficking downstream of Golgi apparatus project, 1536-format plate, OD 615 nm (AID 637; in the data active means inhibition above about 30%); conditions: yeast transport mutant growth, absorbance 615 nm, 18 h; stronger effect = higher value
[8] = S. cerevisiae growth inhibition in permissive medium (OD615), pilot counter-assay for S. cerevisiae lifespan shortening project, permissive growth control (AID 705;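 active means growth inhibition above 25% in both replicates, a cutoff set 3 SD above the mean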); conditions: OD615, 24 h, at 10 µM, stronger effect = higher value
[9] = S. cerevisiae growth inhibition in restrictive medium, OD615, pilot screen, restrictive growth control, yeast lifespan reduction project (AID 706;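 active means growth inhibition above a set limit, 3 SD over mean compound inhibition, in both replicates, cut at about 43% in these data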;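 further: modified DeaD lifespan yeast strain shifted to restrictive glucose medium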); conditions: OD615, 48 h, at 10 µM, stronger effect = higher value
[10] = doxorubicin toxicity protection in MRP-1 cells – H69AR cells, CellTiter-Glo, duplicate, MRP-1 activator project, pilot screen (AID 807;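 active means viability increase at or above a cutoff of the median across tested compounds plus 3 SD, cut at about 8.5% in these data, passing the limit was not always enough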;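 further: compound pretreatment 18-22 h then 72 h combined with doxorubicin; 0% = doxorubicin alone and 100% = vehicle without doxorubicin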); conditions: H69AR viability with doxorubicin, CellTiter-Glo luminescence; at 10 µM; stronger effect = higher value
[11] = viability of HCT116 without oncogenic beta-catenin – human colon tumor cells, pilot screen (AID 823;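 active means cell viability at or below a set limit in both duplicate runs, the limit being the all-compound median minus 4 SD, cut at about 23% in these data, passing the limit was not always enough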;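 further: 0% = wells killed by 20 µM Hyamine and 100% = untreated DMSO cell wells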); conditions: HCT116 beta-catenin knockout viability, CellTiter-Glo, 60 h; at 10 µM; stronger effect = lower value
[12] = viability of PTEN-null HCT116 cells – cell-based, HCT116 clonal line, CellTiter-Glo, pilot screen (AID 824;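 active means viability at or below 27.92% in each of two runs, the all-compound median minus 4 SD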;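 further: 0% = 20 µM Hyamine control and 100% = vehicle cell control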); conditions: HCT116 PTEN-deleted viability, 60 h, at 10 µM, stronger effect = lower value
[13] = RAM pathway blockade in budding yeast – dse1pr::URA3 reporter, 5-FOA selection, pilot screen (AID 869;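 active means inhibition over a set limit, the all-compound mean plus 3 SD, in both replicate runs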;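 further: 0% = DMSO wells with no growth and 100% = 10 µM 1-NA-PP1 with full growth; RAM network block rescues cells from 5-FOA so hits raise OD615 growth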); conditions: S. cerevisiae dse1pr::URA3 5-FOA growth, OD615, 2 d; at 10 µM; stronger effect = higher value; strain carries analog-sensitive mutant Cbk1 kinase
[14] = HUVEC growth inhibition – cell-based, human, primary screen (AID 575;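 active means viability at or below 30% in both replicate assays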;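 further: 100% = median of untreated cell wells with 0.1% DMSO on each plate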); conditions: HUVEC proliferation, CellTiter-Glo luminescence, 72 h; at 10 µM; stronger effect = lower value
[15] = H69AR cells + 2 uM doxorubicin, measured here: viability with 2 uM doxorubicin, stronger effect = lower value
[16] = H69AR cells, compound alone cytotoxicity

Receptor tyrosine-protein kinase erbB-2 (Homo sapiens), sequence (P04626 whole entry, looked up): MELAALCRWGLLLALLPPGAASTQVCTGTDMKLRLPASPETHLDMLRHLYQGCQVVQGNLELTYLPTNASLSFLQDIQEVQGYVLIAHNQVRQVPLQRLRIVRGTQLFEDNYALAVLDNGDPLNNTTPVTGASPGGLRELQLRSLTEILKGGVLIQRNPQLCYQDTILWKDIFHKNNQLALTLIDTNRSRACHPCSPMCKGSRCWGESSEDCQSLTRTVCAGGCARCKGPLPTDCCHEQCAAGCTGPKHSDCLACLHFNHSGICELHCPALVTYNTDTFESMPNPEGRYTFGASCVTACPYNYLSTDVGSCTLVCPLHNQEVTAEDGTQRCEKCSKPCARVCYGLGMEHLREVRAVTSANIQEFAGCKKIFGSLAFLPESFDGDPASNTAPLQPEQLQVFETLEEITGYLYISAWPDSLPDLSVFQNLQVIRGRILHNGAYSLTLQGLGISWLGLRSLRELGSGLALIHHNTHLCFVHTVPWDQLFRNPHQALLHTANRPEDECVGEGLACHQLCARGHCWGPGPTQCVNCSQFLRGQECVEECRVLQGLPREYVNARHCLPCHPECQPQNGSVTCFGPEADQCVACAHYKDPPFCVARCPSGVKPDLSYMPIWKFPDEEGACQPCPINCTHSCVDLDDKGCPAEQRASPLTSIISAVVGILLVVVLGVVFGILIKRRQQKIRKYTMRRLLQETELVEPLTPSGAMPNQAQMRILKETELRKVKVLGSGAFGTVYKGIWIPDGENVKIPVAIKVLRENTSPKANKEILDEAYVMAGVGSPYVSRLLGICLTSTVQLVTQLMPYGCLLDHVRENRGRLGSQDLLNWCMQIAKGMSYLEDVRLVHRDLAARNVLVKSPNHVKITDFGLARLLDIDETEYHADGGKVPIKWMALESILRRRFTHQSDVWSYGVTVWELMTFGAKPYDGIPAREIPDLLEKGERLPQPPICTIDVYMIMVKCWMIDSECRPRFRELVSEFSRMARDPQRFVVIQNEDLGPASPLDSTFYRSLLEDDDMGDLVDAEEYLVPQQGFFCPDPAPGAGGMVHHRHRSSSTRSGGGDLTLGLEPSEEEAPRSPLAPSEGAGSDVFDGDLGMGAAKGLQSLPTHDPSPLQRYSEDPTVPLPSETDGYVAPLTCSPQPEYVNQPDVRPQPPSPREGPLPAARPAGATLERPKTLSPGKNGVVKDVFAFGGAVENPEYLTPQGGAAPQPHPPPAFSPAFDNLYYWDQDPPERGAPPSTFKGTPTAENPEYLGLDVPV

SMILES: CC1=C(C(=O)OCC(C)C)C(c2cc3c(cc2Br)OCO3)NC(=O)N1C (stereo unspecified)
- viability [1]: 99%
- Her2 level [2]: 75% (inactive)
- viability [3]: 99% (inactive)
- viability [4]: 88.9% (inactive)
- differential viability (reversal) ([5]; H69AR cells + 2 uM doxorubicin): -12.5% (inactive)
- viability [5, 15]: 101%
- viability [5, 16]: 88.9%
- inhibition [6]: -1.82% (inactive)
- inhibition [7]: -3.83% (inactive)
- growth inhibition [8]: 0.885% (inactive)
- growth inhibition [9]: -13.9% (inactive)
- viability increase [10]: -2.54% (inactive)
- viability [11]: 81.2% (inactive)
- viability [12]: 68.4% (inactive)
- inhibition [13]: -0.395% (inactive)

SMILES: O=C(CN1CCC(c2nc3ccccc3s2)CC1)NCc1cccs1
- viability [1]: 110%
- Her2 level [2]: 91% (inactive)
- viability [3]: 110% (inactive)
- viability [4]: 85.3% (inactive)
- differential viability (reversal) ([5]; H69AR cells + 2 uM doxorubicin): -3.33% (inactive)
- viability [5, 15]: 88.6%
- viability [5, 16]: 85.3%
- inhibition [6]: -0.8% (inactive)
- inhibition [7]: 6.72% (inactive)

SMILES: O=C(NC1CCCc2ccccc21)C1CCN(c2nnc(-n3cccc3)s2)CC1 (stereo unspecified)
- viability [1]: 84.5%
- Her2 level [2]: 94.5% (inactive)
- viability [3]: 84.5% (inactive)
- viability [4]: 97.3% (inactive)
- differential viability (reversal) ([5]; H69AR cells + 2 uM doxorubicin): 6.74% (inactive)
- viability [5, 15]: 90.6%
- viability [5, 16]: 97.3%
- inhibition [6]: 1.41% (inactive)
- inhibition [7]: -2% (inactive)
- growth inhibition [8]: -1.88% (inactive)
- growth inhibition [9]: -6.53% (inactive)
- viability increase [10]: -4.06% (inactive)
- viability [11]: 89.5% (inactive)
- viability [12]: 85% (inactive)
- inhibition [13]: 1.14% (inactive)

SMILES: CCCc1cc(-n2ccnc2)n2c(nc3ccccc32)c1C#N
- viability [1]: 89.5%
- Her2 level [2]: 74% (inactive)
- viability [3]: 89.5% (inactive)
- differential viability (reversal) ([5]; H69AR cells + 2 uM doxorubicin): -10.1% (inactive)
- viability [5, 15]: 55.8%
- viability [5, 16]: 45.8%
- inhibition [6]: -3.92% (inactive)
- inhibition [7]: 2.06% (inactive)

SMILES: CCOC(=O)c1c(C)oc2c1c1c(c3ccccc32)OCN(Cc2cccnc2)C1
- viability [1]: 83.5%
- Her2 level [2]: 75% (inactive)
- viability [3]: 83.5% (inactive)
- differential viability (reversal) ([5]; H69AR cells + 2 uM doxorubicin): 29.8% (inactive)
- viability [5, 15]: 21.8%
- viability [5, 16]: 51.6%
- inhibition [6]: -0.39% (inactive)
- inhibition [7]: -5.33% (inactive)

SMILES: CNCCC=C1c2ccccc2CCc2ccccc21
- viability [3]: 23%
- viability [14]: 71.6% (inactive)
- viability [4]: 80.1% (inactive)
- differential viability (reversal) ([5]; H69AR cells + 2 uM doxorubicin): 4.63% (inactive)
- viability [5, 15]: 75.5%
- viability [5, 16]: 80.1%

SMILES: Cn1c(=O)[nH]c(=O)c2c1nc(CN1CCN(c3cccc(Cl)c3)CC1)n2CCc1ccccc1
- viability [1]: 75%
- Her2 level [2]: 96% (inactive)
- viability [3]: 75% (inactive)
- differential viability (reversal) ([5]; H69AR cells + 2 uM doxorubicin): -1.32% (inactive)
- viability [5, 15]: 24.8%
- viability [5, 16]: 23.5%
- inhibition [6]: -1.04% (inactive)
- inhibition [7]: -6.98% (inactive)

SMILES: CCn1c2ccccc2c2cc(N)ccc21
- viability [1]: 117%
- Her2 level [2]: 91.5% (inactive)
- viability [3]: 117% (inactive)
- differential viability (reversal) ([5]; H69AR cells + 2 uM doxorubicin): -6.75% (inactive)
- viability [5, 15]: 56.8%
- viability [5, 16]: 50%
- inhibition [6]: -5.73% (inactive)
- inhibition [7]: 1.59% (inactive)

SMILES: NCc1ccc(S(N)(=O)=O)cc1
- viability [3]: 124% (inactive)
- viability [14]: 84.8% (inactive)
- viability [4]: 102% (inactive)
- differential viability (reversal) ([5]; H69AR cells + 2 uM doxorubicin): 9.47% (inactive)
- viability [5, 15]: 92.1%
- viability [5, 16]: 102%
- inhibition [6]: -1.43% (inactive)
- inhibition [7]: 6.33% (inactive)

SMILES: CCN(CCCCOC(=O)c1ccc(OC)c(OC)c1)C(C)Cc1ccc(OC)cc1 (stereo unspecified)
- viability [3]: 88% (inactive)
- viability [14]: 64.4% (inactive)
- viability [4]: 78.9% (inactive)
- differential viability (reversal) ([5]; H69AR cells + 2 uM doxorubicin): 6.16% (inactive)
- viability [5, 15]: 72.8%
- viability [5, 16]: 78.9%

SMILES: Cc1nc(CNS(=O)(=O)c2cccc(F)c2)cs1
- viability [3]: 64% (inactive)
- viability [14]: 93.3% (inactive)
- viability [4]: 91.4% (inactive)
- differential viability (reversal) ([5]; H69AR cells + 2 uM doxorubicin): 1.23% (inactive)
- viability [5, 15]: 90.1%
- viability [5, 16]: 91.4%
- inhibition [6]: -1.95% (inactive)
- inhibition [7]: 12.1% (inactive)

SMILES: C=C(C)COc1ccc(-c2nc(N)ncc2-c2ccc(OC)cc2)c(O)c1
- viability [1]: 160%
- Her2 level [2]: 73% (inactive)
- viability [3]: 160% (inactive)
- differential viability (reversal) ([5]; H69AR cells + 2 uM doxorubicin): 1.44% (inactive)
- viability [5, 15]: 31.8%
- viability [5, 16]: 33.2%
- inhibition [6]: -1.56% (inactive)
- inhibition [7]: 7.17% (inactive)

SMILES: COc1cc2nc(SCC(=O)NC3CC3)n(CCC3=CCCCC3)c(=O)c2cc1OC
- viability [1]: 102%
- Her2 level [2]: 107% (inactive)
- viability [3]: 102% (inactive)
- viability [4]: 74.5% (inactive)
- differential viability (reversal) ([5]; H69AR cells + 2 uM doxorubicin): 9.46% (inactive)
- viability [5, 15]: 65.1%
- viability [5, 16]: 74.5%
- inhibition [6]: -2.11% (inactive)
- inhibition [7]: -4.33% (inactive)
